# Results from PubChem BioAssay (NCI).
# The panel holds about 83,000 compounds, 20% with a hit somewhere; the sample as a whole holds those more often.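 Assay: single dose, 48 h. Readout: percent growth (0 = no net growth; negative = cell death). Active: <10.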 Unmarked numbers belong to inactive results. The source made the active and inactive calls.
# Legend:
# Assay in all cases: NCI-60 one-dose screen, 48 h (100 = growth as untreated, 0 = no growth, -100 = all killed)
# [1] = tested on: NCI-H226 lung; settings: 10 µM unless noted
# [2] = tested on: NCI-H322M lung; settings: 10 µM unless noted
# [3] = tested on: HOP-62 NSCLC; settings: 10 µM unless noted
# [4] = tested on: NCI-H460 lung; settings: 10 µM unless noted
# [5] = tested on: HOP-92 NSCLC; settings: 10 µM
# [6] = tested on: NCI-H522 lung; settings: 10 µM unless noted
# [7] = tested on: A549/ATCC NSCLC; settings: 10 µM unless noted
# [8] = tested on: 786-0 renal; settings: 10 µM unless noted
# [9] = tested on: COLO 205 colon; settings: 10 µM unless noted
# [10] = tested on: DU-145 prostate; settings: 10 µM unless noted
# [11] = tested on: K-562 leukemia; settings: 10 µM unless noted
# [12] = tested on: MALME-3M melanoma; settings: 10 µM unless noted
# [13] = tested on: MDA-MB-231 breast; settings: 10 µM unless noted
# [14] = tested on: RXF 393 renal; settings: 10 µM unless noted
# [15] = tested on: SF-268 CNS; settings: 10 µM unless noted
# [16] = tested on: SF-295 CNS; settings: 10 µM unless noted
# [17] = tested on: SF-539 CNS; settings: 10 µM unless noted
# [18] = tested on: UACC-257 melanoma; settings: 10 µM unless noted
# [19] = tested on: M14 melanoma; settings: 10 µM unless noted
# [20] = tested on: NCI-H23 lung; settings: 10 µM unless noted
Compound,growth [1] [%],growth [2],growth [3],growth [4],growth [5],growth [6],growth [7],growth [8],growth [9],growth [10],growth [11],growth [12],growth [13],growth [14],growth [15],growth [16],growth [17],growth [18],growth [19],growth [20] [%]
Fc1ccc(-c2cc3nc(C(Cl)Cl)nc(-c4ccc(F)cc4)n3n2)cc1,79.1,-30.3% (active),-27.6% (active),-52.9% (active),-3.1% (active),0.105% (active),-26.8% (active),51.4%,-70.2% (active),-18.4% (active),14.3%,9.81% (active),5.31% (active),-58.1% (active),23.2%,8.01% (active),21.3%,20.5%,-4.2% (active),
NS(=O)(=O)c1ccc(Nc2nc(N/N=C/c3ccc(Cl)cc3)nc(Nc3ccccc3)n2)cc1,81.4,93.1%,83.1%,72.2%,91%,79.1%,62.6%,40.3%,73.8%,72.7%,59.9%,88.3%,86.7%,-11.5% (active),73.7%,58.6%,53.8%,89.5%,,
Nc1cc(-c2c[nH]c3ccc(Br)cc23)nc2cc(-c3c[nH]c4ccc(Br)cc34)nn12,55.3,39.8%,40%,-24.8% (active),-12.1% (active),-64% (active),17.7%,-50.3% (active),-50.5% (active),24.2%,1.82% (active),45.6%,7.95% (active),28.4%,27.8%,6.52% (active),-4.74% (active),65%,-52.1% (active),
CNC1CCc2c(sc(NC(=O)c3ccc(C(C)(C)C)cc3)c2C(N)=O)C1 (configuration not stated),77.3,,38.4%,2.17% (active),,,,24.9%,-47.1% (active),44.7%,-10% (active),,56.8%,59.5%,79%,-70.9% (active),75.8%,56.2%,52.8%,74.3
CCc1nn2c(C)cc(C)nc2c1Cc1ccc(/C=C/CN2CCN(CCOCCOCCN3CCN(C/C=C/c4ccc(Cc5c(CC)nn6c(C)cc(C)nc56)cc4)CC3)CC2)cc1,67.9,7.19% (active),18.7%,-63.8% (active),-5.1% (active),-47.9% (active),11.7%,-79.3% (active),-48.5% (active),-31.6% (active),-51.2% (active),-92.4% (active),-66.2% (active),,-53.8% (active),-52.7% (active),-83.7% (active),-67.6% (active),,
CCCCCCCn1cc2c(NCCc3ccccc3)ncnc2n1,103,102%,94.1%,100%,94.2%,95.3%,98.2%,99.5%,129%,102%,88.6%,94.4%,94%,104%,99.3%,90%,95.9%,102%,100%,
Cn1cc(CNc2nc3ccc(OC/C(=C/F)CN)cc3o2)ccc1=O,101,99.3%,109%,108%,108%,99.2%,108%,92.4%,110%,110%,93.8%,98.7%,99.3%,107%,102%,96.1%,97.1%,111%,,
COc1ccc(-c2nc3ccc(-c4nnc(SCC(=O)Nc5ccc(C(=O)/C=C/c6ccc(Cl)cc6)cc5)o4)cc3[nH]2)cc1,94.1,100%,99.5%,104%,95%,95.3%,105%,99.1%,117%,104%,93.9%,96.1%,94.8%,98.2%,94.9%,95.9%,87.1%,107%,105%,
COc1cc(OC)c(/C=C/S(=O)(=O)Cc2ccc(OC)c(NC(=O)CCC(=O)NO)c2)c(OC)c1,27.2,47.8%,25.3%,6.85% (active),63.5%,-6.54% (active),24.6%,28.5%,-53.6% (active),14.4%,12.6%,64.1%,26%,6.03% (active),30.4%,8.21% (active),-4.79% (active),59.5%,,
